# Among all 13,000 compounds or so, about 3,200 (25%) showed an effect of 50% or more. This is one part of the list.
# Test system: P. falciparum stage V gametocytes
# Set-up: BacTiter-Glo ATP luminescence viability of purified stage V gametocytes in 384-well plates, per cent inhibition versus DMSO
# Conditions: 48 h, 5 µM; inhibitor
row,Compound,% Inhibition
1,O=C(O)C(F)(F)F.O=C1CCCN1CCCNCc1cccc(-c2ccc(-c3nc4cc(C(F)(F)F)ccc4[nH]3)s2)c1 [TCMDC-132757],-29.57%
2,COc1c(C2CCN(CCCCNC(=O)c3noc(-c4ccc(C#N)cc4)n3)CC2)ccc2c1CCCC2 [TCMDC-138814],4.753%
3,CS(=O)(=O)c1cccc(-c2cnc(N)c3cc(-c4cccc(F)c4)ccc23)c1 [TCMDC-134493],8.942%
4,NC(=O)c1ccc(NCC(=O)Nc2cccc(-c3cccc(-c4nc5ccccc5[nH]4)c3)c2)cc1 [TCMDC-132162],2.725%
5,CCC(CC)(Cc1ccccc1)NC(=O)[C@H](CC(C)C)Nc1ccc(C#N)c2ccccc12 [TCMDC-136625],-7.489%
6,CCN1CCN(Cc2ccc(NC(=O)c3cc4ccc5cccnc5c4[nH]3)cc2)CC1 [TCMDC-125281],19.87%
7,O=C(Nc1cccc(CN2CCCN(Cc3ccc(O)cc3)CC2)c1)c1ccc(-c2ccccc2)cc1 [TCMDC-141850],69.39%
8,Cc1c(Cl)cccc1S(=O)(=O)Nc1ccc(CCN2CCC(N)CC2)cc1 [TCMDC-134083],99.61%
9,Cc1cc(C(=O)Nc2ccc3c(c2)CCN3C2CCN(Cc3csc4ccccc34)C2)no1 (stereo not shown) [TCMDC-135082],15.45%
10,COc1ccc2nc3cc(Cl)ccc3c(Nc3ccc(O)c(CN4CC5CCC(CC5)C4)c3)c2c1.Cl [TCMDC-142013],-78.53%
11,CN(C)CCNCc1ccc(-c2ccc3c(Nc4ccc(Cl)cc4F)ccnc3c2)o1 [TCMDC-138391],96.42%
12,O=S(=O)(ON=C1CCc2ccccc21)c1ccc(Cl)cc1 [TCMDC-125427],20.26%
13,O=C(/C=C/c1ccc(Cl)c(Cl)c1)NC1CCN(Cc2ccc(O)cc2)CC1 [TCMDC-141741],16.03%
14,CNC(=O)c1cc(S(=O)(=O)N2CCN(c3ccccn3)CC2)c(C)s1 [TCMDC-124846],34.83%
15,CN(C)C(=O)c1cc(CNCc2ccccc2)ccc1-c1cccc(CNCc2ccc(-c3ccccc3)cc2)c1 [TCMDC-139617],33.8%
16,CN(C)CCOc1ccc2c(=O)cc(CCc3cccc(F)c3F)n(CC(=O)N(C)Cc3ccc(-c4ccc(C(F)(F)F)cc4)cc3)c2c1 [TCMDC-141375],124.4%
17,CCNc1cc(C(=O)N[C@@H](Cc2ccccc2)[C@H](O)CNC2CC3CCC2C3)cc(N2CCCCS2(=O)=O)c1 (stereo partly drawn) [TCMDC-135107],91.01%
18,COc1ccc2ncc(F)c(CCN3CCC4(CC3)COC(c3cc5c(cn3)OCCO5)=N4)c2n1 [TCMDC-135741],93.18%
19,CCc1cc2c(Sc3nnc(N)s3)ncnc2s1 [TCMDC-123993],80.67%
20,Cc1cc(CNCCCCCCNCc2ccc(Cl)cc2)ccc1O [TCMDC-140414],43.51%
21,NC1=NC(c2ccccc2)N(OCc2ccccc2)C(N)=N1 (stereo not shown) [TCMDC-131586],-5.605%
22,O=C(NCCCN1CCN(c2cccc(Cl)c2)CC1)c1ccc(-c2nc3cc(Cl)c(Cl)cc3[nH]2)c(F)c1 [TCMDC-140084],-21.33%
23,CCCCCC(C)N=C(Nc1ccc(C#N)cc1O)Nc1cccc(Cl)c1Cl (stereo not shown) [TCMDC-140222],-21.37%

row,Compound,% Inhibition
1,NC(=NCc1ccc(O)cc1)Nc1nc(-c2ccc(OCCCn3ccnc3)cc2)cs1 [TCMDC-138936],-10.17%
2,CC(C)NCc1cccc(-c2ccc(NC(=O)c3ccc(F)cc3)cc2)c1 [TCMDC-132666],-42.89%
3,CC(C)(CNC(=O)[C@@H]1CCCN(CCOc2ccc(F)c(F)c2)C1)c1nc(-c2ccc(Cl)c(O)c2)c(-c2ccncc2)[nH]1 [TCMDC-141137],11.15%
4,CCCCCc1ccc(NC(=O)Nc2ccc(Cn3ncc(N4CCCNCC4)c(Cl)c3=O)cc2)cc1 [TCMDC-133312],-21.48%
5,Cc1nc2ccc(-c3nc4ccc(N)cc4[nH]3)cc2[nH]1 [TCMDC-123723],-56.67%
6,CC(C)C(C(=O)n1cc2c(ccc3nc(N)nc(N)c32)n1)C(C)C [TCMDC-137334],-12.47%
7,CCCCc1cc(NCC)nc(Nc2ccc(OC)cc2)n1 [TCMDC-133991],-52.54%
8,Nc1nc(Cc2ccc(Cl)cc2)nc(Cc2ccc(Cl)cc2)n1 [TCMDC-137497],78.01%
9,Nc1nc(N)c2c(Oc3cccc(Cl)c3)cccc2n1 [TCMDC-137741],-2.704%
10,COc1ccc(F)cc1-c1ccc(C(=O)N2CCCN(c3ccc(C(F)(F)F)cn3)CC2)cc1 [TCMDC-133384],-50.34%
11,O=C(C(=O)c1ccc(Nc2ccnc3cc(-c4ccccn4)ccc23)cc1)c1ccccc1 [TCMDC-138204],-8.545%
12,CCCCCCCC1CC(CC(=O)Nc2ccnc3ccc(OC)cc23)CN1 (stereo not drawn) [TCMDC-139305],20.34%
13,O=C(Nc1ccccc1F)NC1CCN(c2ccnc(Nc3ccc(F)cc3)n2)CC1 [TCMDC-133632],-30.06%
14,CC(CN(C)C)C(=O)Nc1cccc(-c2cccc(-c3nc4ccccc4[nH]3)c2)c1 (stereo not shown) [TCMDC-137101],94.09%
15,COc1ccc2nccc(NC(=O)N3CCC(NCc4cc5c(F)ccc(F)c5[nH]4)CC3)c2n1 [TCMDC-140784],-20.31%
16,COc1ccc(CNC2CCN(C)CC2)cc1-c1ccc(OC)c(S(=O)(=O)NCc2ccccc2)c1 [TCMDC-132249],105.1%
17,CNC(=O)c1cc(S(=O)(=O)N2CCN(c3ccccn3)CC2)cs1 [TCMDC-124847],78.13%
18,CCN(CC)c1ccc(-c2nc3ncc(Cl)cc3[nH]2)cc1 [TCMDC-125094],7.94%
19,Cc1c(C)n(Cc2ccccc2)c2ncnc(OC3CCN(CC(=O)NCC4CC4)CC3)c12 [TCMDC-125326],-12.47%
20,CS(=O)(=O)CCOCc1ccc(-c2ccc3ncnc(Nc4ccc(OCc5cccc(F)c5)c(Cl)c4)c3c2)o1 [TCMDC-138529],-28.77%
21,CCOc1ccc(C(=O)Nc2cc3c(c(C(F)(F)F)c2)CCNC3)cc1Cl [TCMDC-139751],25.29%
22,Cc1ccc2c(OCCN3CCC(Cc4ccc5c(c4)NC(=O)CO5)CC3)cc(F)cc2n1 [TCMDC-141356],22.38%
23,CCCNCc1ccc(-c2ccc(CN(CCOC)C(=O)c3cccc(C#N)c3)cc2)nc1 [TCMDC-141538],90.8%

row,Compound,% Inhibition
1,CNC(=O)c1cc(F)c(F)cc1Nc1nc(Nc2cccc(CS(C)(=O)=O)c2)ncc1Cl [TCMDC-134060],-6.741%
2,Cc1cc2cc(CNCCc3ccccc3Br)ccc2nc1N [TCMDC-138097],84.79%
3,Oc1c(C(Nc2nc3ccccc3s2)c2ccccc2)ccc2cccnc12 (stereo not shown) [TCMDC-125565],82.54%
4,CCCCCCCN1CC[C@@H](CCCc2ccnc3ccc(OCC4CCCNC4)cc23)[C@@H](CC)C1 (stereo partly shown) [TCMDC-139816],113%
5,COc1ccccc1-c1cccc(CNC2CCN(CC3Cn4c(=O)ccc5ccc(F)c3c54)CC2)c1 (stereo not shown) [TCMDC-134411],15.92%
6,COc1cc(OC)c2c(C)cc(NCCCN3CCOCC3)nc2c1 [TCMDC-125775],-9.297%
7,C=C[C@]1(C)C[C@@H](OC(=O)NC(=O)CCCS(=O)(=O)c2nnc(C)s2)[C@]2(C)[C@H](C)CC[C@]3(CCC(=O)[C@H]32)[C@@H](C)[C@@H]1O [TCMDC-140927],24.97%
8,COc1ccc(Nc2ncc3c(-c4cccc(NC(=O)Cc5cccnc5)c4)c[nH]c3n2)cc1OC [TCMDC-135285],-50.17%
9,CC(CCc1ccc(OCc2ccccc2)cc1)NCC(O)c1ccccc1 (stereo not shown) [TCMDC-131472],8.257%
10,Cc1cc(CNCC2CCC(CNCCCc3ccccc3)CC2)ccc1O (stereo not drawn) [TCMDC-140409],40.71%
11,C[C@H](NC(=O)[C@H](CCCCNC(=O)OC(C)(C)C)NC(=O)OC(C)(C)c1ccc(-c2ccccc2)cc1)C(=O)OCc1ccccc1 [TCMDC-131396],15.4%
12,CCNc1cc(C(=O)N[C@@H](Cc2ccco2)[C@H](O)CNC2CCCCC2)cc(N2CCCCS2(=O)=O)c1 [TCMDC-135304],34.63%
13,O=C(c1cc(C(=O)NCc2ccc(Cl)cc2)c(=O)n(Cc2ccc(Cl)cc2)c1)c1cc(Cl)ccc1O [TCMDC-124339],-61.86%
14,O=S(=O)(NCCN1CCCC1)c1ccc(-c2ccc(CNCc3ccsc3)cc2)cc1 [TCMDC-132281],102.2%
15,CN1CCC(NCc2ccc(-c3cccc(S(=O)(=O)NCC4CCCO4)c3)cc2)CC1 (stereo not shown) [TCMDC-132242],58.26%
16,CSc1cccc(Nc2nc3ccc(S(=O)(=O)NC(C)C(C)C)cc3n2[C@H](C)C(C)(C)C)c1 (stereo partly shown) [TCMDC-136239],-63.84%
17,COc1cc2c(cc1OC)CC(NCCCCCCNCCc1ccc(Cl)cc1)CC2 (stereo not drawn) [TCMDC-132038],103.4%
18,NC(N)=Nc1nc(-c2ccc(N=C(N)N3CCC[C@H]3CN3CCCC3)cc2)cs1 [TCMDC-139612],25.87%
19,CC1CN(Cc2ccccc2)CCN1c1ccc(NC(=O)c2cccs2)cc1 (stereo not shown) [TCMDC-135005],31.52%
20,N=C(NCCCc1ccccc1)c1cccc(C(=N)NCCCc2ccccc2)n1 [TCMDC-137453],100.2%
21,CN(C)c1ccc(OCCCCCCOc2ccccc2)cc1 [TCMDC-138000],-96.23%
